# ± gives the standard deviation of the averaged measurements. Whole data set: some 25,000 sequences, median “ln(normalized median fluorescence intensity)” near 10, cut for the highest 2% near 12. What follows is part of a selection rich in the highest values, with near analogues and random picks from the rest.
# Tested on: PfAP2-G AP2 domain (GST-tagged)
# Test: gcPBM binding intensity (ln(normalized median fluorescence intensity)); higher = stronger DNA binding
# Outline: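 DNA-binding domains from P. falciparum, fused to GST and produced in E. coli, were put on an Agilent 4 × 180k double-stranded probe array for 1 h in 1× PBS holding 1% milk, 0.2 mg/ml BSA, 0.5% salmon testes DNA and 0.03% Triton X-100. Probes were primer-extended, 36 bp long and drawn from intergenic genomic regions, with negative controls included. After Alexa488 anti-GST antibody detection and a 488 nm scan, binding intensity was set as the highest Masliner-normalised natural-log median intensity across replicate spots of either probe orientation.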
row,Sequence,gcPBM binding intensity (ln)
1,TTTTATACATAAATGTGTACGTATATATAATGAATT [XGTACX_site2762],11.7 ± 1
2,AAATATAATTAATGATGTACACTTATAGATATTGAT [XGTACX_site8435],11.4 ± 0.68
3,GACATTTGTGAGCTTGAGCCGTCAAACCACTAAATA [CACACA_negctrl_site552],9.99 ± 0.028
4,ATTTATTTCAATAAACTTCTTTTCTTTAACAATTAC [CACACA_negctrl_site1222],9.845 ± 0.035
5,TATGAGGAAACGTGGTGTACTTTTTTTTAATAAAAA [XGTACX_site1351],11.6 ± 0.93
6,ATAATAAATAAATAATGTACATATGAAAGAATAAAT [XGTACX_site8355],11.1 ± 0.49
7,TAATGACAATAAAAATAAATAAATAAAAAAAAAAAA [TGCATGCA_negctrl_site321],9.51 ± 0.59
8,ACCTTTATTGTATGAACACACATAAGCTGATACATC [CACACA_site4028],10.2 ± 0.11
9,TATTTGATAAAAAAAAGTACTAGAATTTCGCTTTTG [XGTACX_site7754],11.1 ± 0.7
10,GAATTTCGATATATGTGTACGCATTTGTATTATAGG [XGTACX_site6332],11.7 ± 1.1
11,GTACAAATGTTGTGTATATATACACACATACATATA [XGTACX_negctrl_site276],10.9 ± 0.46
12,TTATTTTATAATAAAAGTACACAAAAAAAAAAAAAA [XGTACX_site7668],11.4 ± 1.1
13,TTTTAAAGTTGTGAGCTTCATTTTTATTTATATGTA [CACACA_negctrl_site1505],9.87 ± 0.057
14,ATAATTAAATAAAAAAGTACACATACATCATAATGC [XGTACX_site7656],11.5 ± 0.87
15,TTAAAAGATATTACATGTACATATTCAATATATGTA [XGTACX_site5895],11.1 ± 0.69
16,AATTAATGGGTACATACACACATATATACATACATA [CACACA_site742],11.4 ± 1
17,AAAGATAAAATATATACACACACATAAATACGTACA [CACACA_site8275],11.3 ± 0.88
18,ACATATTTTATTTTTTGTACACATATATTATTTTTT [XGTACX_site6528],11.3 ± 0.66
19,TTTTATTATTAAACATGTACCCATATTATTGTTATG [XGTACX_site5563],11.2 ± 0.56
20,TATTCCCCCAAACACACACACACACCCACATACCAC [CACACA_site2304],11.1 ± 0.78
21,ATAATTATATATATATGTACATATTATATATATATA [XGTACX_site4526],11.2 ± 0.77
22,CAAAAATTACCCTTGTGTACACATATATTATATGTA [XGTACX_site1124],11.6 ± 0.91
23,AAGTCAATTTTTTTTTTTTTTTTTTAACTTATTAAT [TGCATGCA_negctrl_site14],9.605 ± 0.078

row,Sequence,gcPBM binding intensity (ln)
1,TACTTTTCATCTTCTTAACACACAAAAAAAAAAAAA [CACACA_site9290],10.1 ± 0.52
2,ATAAATAAAATAAAAGCACACAAAATGTAAATAATT [CACACA_site8895],10.04 ± 0.057
3,TTATTTTTTAGTAGTACACACTTTTTGTACCTTTTA [CACACA_site4503],11.8 ± 1.1
4,TAATGCATTTTCGCATGTACATATTTCTCTTTATAT [XGTACX_site8915],11.1 ± 0.71
5,TTTTGGATCATTTGTTGTACATATGCAAAAAAAAAA [XGTACX_site3157],11.3 ± 0.91
6,ATATGTATTAAGTGTACACATATAATGGGTTTGTTA [CACACA_site5682],11.7 ± 0.95
7,AATTTGAAATAAAGTAGTACAGTATATAAAAATATA [XGTACX_site128],11.8 ± 1.1
8,ATATAAATAAATATATGTACACACACAAATATATAC [XGTACX_site3950],11.4 ± 0.73
9,ATATTTATATTTATGTGTACATATGAAATAATTATT [XGTACX_site7765],11.5 ± 0.72
10,AAAAAAAAAAGAAAGAGTACTTTTTCAATACATATA [XGTACX_site2468],11.1 ± 0.7
11,CATTATGTTGTAAATACACACATACAGATACATACA [CACACA_site4565],10.3 ± 0.16
12,TTATGCATAAAAGGTGGTACTCCGTATATACATTCT [XGTACX_site4354],11.4 ± 0.65
13,TGCTCTAATTTATATACACACAAATATGTACACATA [CACACA_site7845],11.7 ± 1.2
14,AAAATTAAAAAGAACACACAAATATATCTATAATAA [CACACA_site7660],9.81 ± 0.26
15,TATTCATATTTAAAGGTGCAATATTTATTTTGTACA,10.2 ± 0.18
16,TATTTTTTTTTTTTTTTTTTTACCTTTCCACTCAAA [CACACA_negctrl_site1454],9.84 ± 0.34
17,TGTTATTATTTGTACACACACATATAGATCCTTGTT [CACACA_site7667],11.3 ± 0.83
18,TATTTTTTTTTTTAATGTACAAACAAATTATGTTGG [XGTACX_site2873],10.8 ± 0.57
19,ATATATATACTGTGTACACACATATGTATTTATATA [CACACA_site4600],11.6 ± 0.78
20,TTATATATTTTTAGGTGTACTTTTTTTTTTTTTTTT [XGTACX_site8164],11.7 ± 0.91
21,TTTTTTTTTTTTTTTACACACATTTGAATAACTTTA [CACACA_site6810],9.75 ± 0.34
22,AAAAAAAATTAAATAAATAAATATACACATATATAT [GTGCAC_negctrl_site394],9.47 ± 0.26
23,AAGGAAATATAATATACACACATAAGTGTACTTCTA [CACACA_site6079],11.7 ± 1.1

row,Sequence,gcPBM binding intensity (ln)
1,TACAGATAAATATACATACATATATATATATATATA [XGTACX_negctrl_site182],9.86 ± 0.42
2,ATTAAATATATTTTGCGTACACAAAAAAATACGTTC [XGTACX_site3862],11.6 ± 0.97
3,TAAATAAATATATGTACACACACAAATATATACATA [CACACA_site8577],11.4 ± 0.73
4,TTATTTTTTTTTTTTTGTACACAATTTGACACATTA [XGTACX_site7983],11.5 ± 0.91
5,ATTTTTTTTGCTAAGTGTACACAAATGTTTATTAAT [XGTACX_site7440],11.7 ± 0.81
6,AAAAACGATTAATGTGTACACACATAGTTATAAACA [CACACA_site8659],11.7 ± 1.2
7,TTTTTATTTTTTAGTAGTACACACTTTTTGAACCTT [XGTACX_site1091],11.6 ± 0.97
8,AAGAAATAAAAAGAATGTACACAATATGTATTATAA [XGTACX_site4733],11.5 ± 0.69
9,CAAACAAACGGACACACACACACACCCAAAAATGAT [CACACA_site5363],11.2 ± 0.69
10,AAAAAAAAAACAAATACACACGCACCCAAAAAAAAA [CACACA_site8166],10.5 ± 0.26
11,AACACAAGAACAGAACGTACACACACATATATATAT [XGTACX_site7347],11.3 ± 0.61
12,AATAATAAATTATGGTGTACGCATTTGTATATATAC [XGTACX_site5417],11.7 ± 0.98
13,ATTTTTGTAATTATTTGTACACATTTATTTATGTGT [XGTACX_site1864],11.5 ± 0.73
14,ATTATATATACATATACACACATACGTACATACATA [CACACA_site9194],11.5 ± 0.93
15,AATGATTGATTTTATTGTACGTACTCGGAATATGGT [XGTACX_site4976],11.8 ± 1
16,GCTAGTTTTTTTTGGCGTACAGTACCGGTTTACTTT [XGTACX_site2606],11.6 ± 1
17,AATTATTTTAGAAACACACAAATTAGAAAAAACATA [CACACA_site7673],10.2 ± 0.24
18,AACTTTTAGAAGAACACACACATATAGATTATGACC [CACACA_site6256],10.2 ± 0.014
19,TAAAAGGATGCATATACACACATATAGATTTATATA [CACACA_site7336],9.915 ± 0.035
20,AAAAAAAAAAAATGTGCACACGCGTACACCCAAAAA [CACACA_site8614],11.7 ± 0.77
21,TGTACGAGTCGTAGAGTGCAGTCTGGAGAAACGTAC [GTGCAC_site9682],11 ± 0.47
22,ATAAAAAAAAAAAAAAGTACACATATAAAAGTATTG [XGTACX_site8265],11.6 ± 0.91
23,AAGAAAAAAGGGGACAAGGCATATCTATATATACAT [TGCATGCA_negctrl_site172],10.7 ± 0.52

row,Sequence,gcPBM binding intensity (ln)
1,TTCTTTTTTATTTATACATGCAATAAAAAATTGATT [TGCATGCA_site730],9.925 ± 0.064
2,TATTTTGTTCTTTCCACACACAAATACATATATTGT [CACACA_site4071],10.3 ± 0.24
3,CTTATACTTCTACATCGTACAAAAGATGGTATAATT [XGTACX_site2698],10.8 ± 0.43
4,TTTTTTTTTTTAAATTGTACTTATTTTATATTATAT [XGTACX_site1077],11.4 ± 0.9
5,CAGGCGTGAAATATACGTACACACATTATTTATATT [XGTACX_site5337],11.8 ± 0.94
6,ATTATACAAAATGGTAAGGAAAAGGAAATTTTTTTT [CACACA_negctrl_site1090],9.77 ± 0.014
7,TTATAAAAATACAGTTAACACACATGTGTATATATA [CACACA_site9257],10.4 ± 0.25
8,CGCAACGTGAAAATACGTACACATACATTTTTATAT [XGTACX_site330],11.7 ± 0.85
9,AAAAATTACCCTTGTGTACACATATATTATCTGTAT [CACACA_site4513],11.6 ± 0.95
10,GAGGTCTTTTTTAATGTGCACATATATATATATATA,10.7 ± 0.51
11,TGTGTATAAAAAAAGTGTACACAAAGTAAGACTTTA [XGTACX_site3759],11.7 ± 0.86
12,GCCCCCTAAAAAATTACACACGAAAAAAATGAATTT [CACACA_site9128],11.7 ± 1.2
13,AAATTTTAATTAGACTGTACACATTTTAGAATAATT [XGTACX_site4819],11.6 ± 0.92
14,ATAAAAATAATATCATGTACATATGTGTATTGTATT [XGTACX_site1768],11 ± 0.49
15,TTAAATGAAAAAATATGTACGTATAATAAGAAATAT [XGTACX_site6619],11.6 ± 0.87
16,ATTTTTTAAAATATTTGTACATATATAATGCATATA [XGTACX_site7026],11 ± 0.64
17,GTATATTTCTTTAAATGTACACATTTTTTTAAAGAG [XGTACX_site1225],11.4 ± 0.98
18,GTATTATATTTCAACTGTACGTAAAACTATTAAAAT [XGTACX_site3679],11.7 ± 1.1
19,TAATTATTTCGTATATTTGAATGGTACATGCTTATA [CACACA_negctrl_site1178],10.7 ± 0.6
20,TATATTTATAGGTACACACACACATATAAATAAATA [CACACA_site6345],11.3 ± 0.98
